Values without a mark were called inactive. Activity calls are given as the source filed them. Calls come from the whole dose curve.
What follows are molecules tested against Acetylcholinesterase (Homo sapiens) (UniProt P22303) (assay: Acetylcholinesterase (AChE) small molecule antagonists: enzyme-based qHTS assay with human liver microsomes (AID 1347399; note: nearly all actives have a fitted effect of over 60% in size)). Conditions: Potency: qHTS inhibition; outcome: qHTS inhibition; series mostly up to 115 µM; activity change, negative = inhibition: at the top concentration.
Sequence of Acetylcholinesterase (Homo sapiens) (P22303 whole entry, looked up): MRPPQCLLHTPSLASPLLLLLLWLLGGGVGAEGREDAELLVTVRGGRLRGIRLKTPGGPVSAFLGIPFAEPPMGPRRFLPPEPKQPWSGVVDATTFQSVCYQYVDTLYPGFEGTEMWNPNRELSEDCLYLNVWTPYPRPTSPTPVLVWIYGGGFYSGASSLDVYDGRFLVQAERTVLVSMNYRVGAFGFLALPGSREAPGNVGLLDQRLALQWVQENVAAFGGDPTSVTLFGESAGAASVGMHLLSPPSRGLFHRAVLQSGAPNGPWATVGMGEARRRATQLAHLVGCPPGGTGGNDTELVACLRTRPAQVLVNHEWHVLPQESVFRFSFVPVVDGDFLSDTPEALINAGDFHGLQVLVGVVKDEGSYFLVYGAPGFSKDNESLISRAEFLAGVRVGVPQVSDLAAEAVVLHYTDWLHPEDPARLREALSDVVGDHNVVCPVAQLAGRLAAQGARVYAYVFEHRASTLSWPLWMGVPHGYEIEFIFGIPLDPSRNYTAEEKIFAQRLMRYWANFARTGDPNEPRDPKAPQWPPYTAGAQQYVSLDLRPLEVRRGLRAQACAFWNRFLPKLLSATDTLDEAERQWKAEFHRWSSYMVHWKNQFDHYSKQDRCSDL
Text: National Center for Advancing Translational Sciences [NCATS]
Division of Preclinical Innovation [DPI]
U.S. Environmental Protection Agency [EPA]
National Institutes of Environmental Health Sciences [NIEHS]
National Toxicology Program [NTP]
U.S. Food and Drug Administration [FDA]
Acetylcholinesterase (AChE) is the primary cholinesterase in the body that hydrolyzes a key neurotransmitter, acetylcholine. Inhibition of AChE activity can lead to neurotoxicity. The known inhibitors include organophosphorous pesticides (OP), chemical warfare agents, drugs, and various phytochemicals. Some compounds like OP compounds may need metabolic activation to be active AChE inhibitors. The cytochrome P450 (CYP) superfamily in the human microsomes is responsible for the metabolism of various endogenous and exogenous compounds.
An enzyme-based assay with the recombinant human AChE, human liver microsomes and Amplite Colormetric acetylcholinesterase assay kit (AAT Bioquest, Sunnyvale, CA) was used to evaluate compounds in the Tox21 10K library that need metabolic activation for AChE inhibition. The assay uses 5, 5-dithiobis-(2-nitrobenzoic acid) (DTNB) to quantify the thiocholine produced from the hydrolysis of acetylthiocholine by AChE.
Tox21 Assay Protocol Summary:
For the enzyme-based AChE assay with microsomes addition, a mixture of human AChE (50 mU/mL) and human liver microsomes (0.25 mg/mL, final concentration) in 3 uL/well was dispensed into black, clear-bottom 1536-well plates using a Multidrop Combi dispenser (Thermo Scientific, MA). Then, 23 nL of compound or DMSO (vehicle control) was transferred into the assay plates by a Pintool Station (Wako Automation, CA). Following compound addition, 1 uL of NADPH (0.25 mg/mL, final concentration) was transferred to the assay plate by a Flying Reagent Dispenser (Beckman Coulter, CA). The plates were incubated for 30 min at 37 C and 5% CO2, followed by the addition of 4 uL of colorimetric detection cocktail solution (DTNB, acetylthiocholine) into each well using a Flying Reagent Dispenser (Beckman Coulter, CA) and then 10 min incubation at room temperature.
% is set by controls: 0 for no effect and ±100 for the full control effect.

SMILES	activity change, negative = inhibition	outcome
N#CCCCC(C#N)CCC#N (stereo not given)	0.291%	
Nc1cnn([C@@H]2O[C@H](CO)[C@@H](O)[C@H]2O)c(=O)n1	0.853%	
O=S(=O)(O)c1ccc(N=Nc2c(O)ccc3ccccc23)cc1	5.28%	
CN(C)CCC[C@@]1(c2ccc(F)cc2)OCc2cc(C#N)ccc21	2% [at 53 µM]	
CCCCOC(=O)CC	1.3%	
COc1ccc(-c2coc3cc(O)ccc3c2=O)cc1	3.89%	
CCC(C)(CCC(C)C)C(=O)O (stereo not given)	-0.153%	
COc1cc(C(C)C)c2c(c1)S(=O)(=O)N(COc1cc(=O)n3cccc(OCCN4CCCCC4)c3n1)C2=O	-1.08% [at 23.6 µM]	
CCCCC(CC)COCCO (stereo not given)	-0.222%	
CN(C)CCN(C)CCO	-0.148%	
O=C1C=CC(=O)N1	-16.7%	
O=C1CCCN1C1CCCCC1	-0.295%	
Nc1c(NC/C=C\COc2cc(CN3CCCCC3)ccn2)c(=O)c1=O	0.669% [at 23.6 µM]	
CC[C@H](C)[C@H](N)C(=O)O	-1.1% [at 53 µM]	
CCCCOCCOC(=O)COc1nc(Cl)c(Cl)cc1Cl	-1.24%	
C=C1CC[C@H]2C[C@@H]1C2(C)C	-0.652%	
Cc1ccco1	-0.345%	
OC(CCN1CCCCC1)(c1ccccc1)C1CC2C=CC1C2 (stereo not given)	-1.26% [at 53 µM]	
C[C@H]1NCc2cc(-c3ccc4c(=O)c(C(=O)O)cn(C5CC5)c4c3OC(F)F)ccc21		inactive
CCCC(C)C=O (stereo not given)	-4.63%	

SMILES	activity change, negative = inhibition	outcome
NC(Cc1ccc(Cl)cc1)C(=O)O (stereo not given)	-1.76% [at 0.435 µM]	
O=C(Nc1ccc(Cl)cc1)Nc1ccc(Cl)c(C(F)(F)F)c1	1.87% [at 53 µM]	
CC(Cc1ccccc1)(NC(=O)CN)c1ccccc1 (stereo not given)	0.0085% [at 53 µM]	
CCCCN1C(=O)[C@@H]([C@H](O)C2CCCCC2)NC(=O)C12CCN(Cc1ccc(Oc3ccc(C(=O)O)cc3)cc1)CC2	0.414%	
C=CCN(CC=C)CC=C	-0.462%	
Cc1cn[nH]c1	0.59% [at 53 µM]	
O=C(CCCl)NCCc1ccccc1	-2.8% [at 53 µM]	
Cc1ccc(C(C)OC(=O)C2(C)CCC(C(=O)O)C2(C)C)cc1 (stereo not given)	0.844% [at 53 µM]	
C[C@@H](O)[C@H](N)C(=O)O	-2.85% [at 23.6 µM]	
CN(C)CCN1C(=O)c2ccccc2N(C)c2ccccc21	-0.0099% [at 53 µM]	
OCC(CO)N[C@H]1C[C@](O)(CO)[C@@H](O)[C@H](O)[C@H]1O	0.362% [at 53 µM]	
Cc1ccc(Cl)c(OCC(O)CNC(C)(C)C)c1 (stereo not given)	6.13% [at 53 µM]	
O=C(Nc1ccc(Cl)c(Cl)c1)c1cc(Cl)cc(Cl)c1O	1.16%	
CN(C(=O)C(Cl)Cl)c1ccc(OC(=O)c2ccco2)cc1	-0.805% [at 53 µM]	
COC(=O)CCSCCC(=O)OC	0.477%	
CCOC(=N)CC(=O)OCC	-3.67%	
Cc1ccc(N)nc1	0.47%	
ON(Cc1ccccc1)Cc1ccccc1	0.306%	
CCc1cc(Cc2cc(CC)c(N)c(CC)c2)cc(CC)c1N	1.57%	
CCCCOC(=O)/C=C\C(=O)OCCCC	2.99%	

— PubChem BioAssay (Tox21)
